Drawing on PubChem BioAssay (NCI), this text covers growth for 40 compounds.

The panel holds about 83,000 compounds, 20% with a hit somewhere; the sample as a whole holds those more often.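 Method: cells in 96-well plates; compound added at one concentration; 48 h incubation; percent growth measured; values under 10 scored active.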 Active and inactive are the calls of the source.

The assay relates to MDA-MB-468 breast. Kind of assay: NCI-60 one-dose screen, 48 h (100 = growth as untreated, 0 = no growth, -100 = all killed). The following applies: 10 µM unless noted. Here is the method:
Growth inhibition of the MDA-MB-468 human Breast tumor cell line is measured as a screen for anti-cancer activity. Cells are grown in 96 well plates and exposed to the test compound for 48 hours. Compounds are tested at a single concentration, which is 10^-5 M for most compounds. The reported endpoint is percent growth (GI% or GIPRCNT), where numbers from 0 - 100% represent growth inhibition, and numbers from -100% - 0 represent cell death. For example, a value of 40 represents 60% growth inhibition. A value of 0 means no net growth occurred over the course of the experiment. A value of -40 indicates 40% of cells at the beginning of the experiment died by the end of the experiment. A value of -100 means all cells are dead at the end of the experiment.
NCI-60 Human Tumor Cell Lines Screen was performed using the standard one-dose NCI protocol, which is described in more detail at https://dtp.cancer.gov/discovery_development/nci-60/default.htm.
Compounds with GIPRCNT values below 10 were considered active. Activity score was based on GIPRCNT using the following formula: […]
Score is 0 for GIPRCNT values of 100 or above, 50 for GIPRCNT values of 0, and 100 for GIPRCNT values of -100.
With `O=C(/C=C/c1cccc(O)c1)c1ccc(O)cc1`, the growth was 40.9% (inactive).
Consider `Cc1ccc(-c2nnc(SCc3nc(N)nc(Nc4ccccc4F)n3)n2-c2ccccc2)cc1`, for which the growth was 86.5% (inactive).
In the case of `CC(=O)[C@@H]1CC[C@]2(C(=O)O)CC[C@]3(C)[C@H](CC[C@@H]4[C@@]5(C)Cc6c([nH]c7ccccc67)C(C)(C)[C@@H]5CC[C@]43C)[C@@H]12`, the growth is 82% (inactive).
Regarding `Cc1cc(=O)oc2cc(Oc3nc(Br)cn4c(Br)cnc34)ccc12`, the growth was 41.4% (inactive).
In the case of `Cc1cc(F)cc(NS(=O)(=O)c2ccc(-c3cnc(C4CC4)o3)cc2)c1`, the growth was -1.16% (active).
To `O=C(N/N=C\c1ccccc1S(=O)(=O)O)N/N=C/c1ccccc1S(=O)(=O)O` belongs 101% (inactive).
To `COc1cc(C2C3CC4CCCC[C@H]4N3[C@@]3(C(=O)Nc4cc(Cl)ccc43)C2C(=O)c2nc3ccccc3[nH]2)cc(OC)c1OC` (stereo not given in full) belongs 52.8% (inactive).
To `O=C(Nc1ccc(-n2cc(-c3ccncc3)c(-c3ccc(Cl)c(O)c3)n2)cc1)c1cc(C(F)(F)F)cc(C(F)(F)F)c1` belongs 71.9% (inactive).
`COc1cccc(-c2nc(-c3ccc(NC(=O)C(C)C)cc3)[nH]c2-c2ccnc(Br)c2)c1`: the growth is 26.4% (inactive).
As for `CC1OC(O[C@@H]2C(O)C(CO)OC(O[C@H]3COC(O[C@H]4CC[C@]5(C)[C@H]6CC[C@]78OC[C@@]9(CC[C@](C)(C=O)C[C@H]97)[C@H](O)C[C@@]8(C)[C@]6(C)CC[C@H]5C4(C)C)[C@@H](OC4OC(CO)[C@@H](O)[C@@H](O)[C@@H]4O)[C@@H]3O)[C@H]2OC2OC[C@@H](O)[C@@H](O)[C@@H]2O)[C@@H](O)[C@@H](O)[C@H]1O` (stereo not given in full), the figure is 34.5% (inactive); as for `CC/C=C\C/C=C\C[C@H](O)C/C=C1/C(=O)C=C[C@@H]1C/C=C\CCCC(=O)O`, 23.5% (inactive); as for `N#C/C(=C\c1ccc(-c2ccc(Cl)cc2)o1)c1nc(-c2ccco2)cs1`, -26.7% (active).
For `CC(=O)Cc1ccccn1`, the growth is 120% (inactive).
Consider `O=C1/C(=C/c2ccc(Cl)cc2)CN(Cc2cn(CCCNc3ccnc4cc(Cl)ccc34)nn2)C/C1=C\c1ccc(Cl)cc1`, for which the growth is -69.8% (active).
As for `CCCCCCCCCCCC(=O)OC(C)C(=O)Nc1ccccc1` (stereo not given), the figure is 111% (inactive); as for `C(=N/Nc1ncc(-c2cc3cc(-c4ccccc4)ccc3o2)s1)/c1cccs1`, 77.6% (inactive).
Regarding `CCOC(=O)Nc1ccc2nc(N3CCCCCC3)sc2c1`, the growth was -4.19% (active).
For `CCOC(=O)C#Cc1c(CC(=O)OCC)nnn1[C@H]1O[C@@H](CO)[C@@H]2OC(C)(C)O[C@@H]21`, the growth is 10.6% (inactive).
On to `Cc1cccc(N2CCC(=O)NC2=S)c1`, for which the growth was 100% (inactive).
`CC(=O)Oc1ccccc1C(=O)Nc1ncc([N+](=O)[O-])s1`: the growth was 36.9% (inactive).
With `COc1cc(Nc2cc(C)nc(N3CCN(c4ccnc5cc(Cl)ccc45)CC3)n2)cc(OC)c1`, the growth is 11.2% (inactive).
Consider `CCOC(=O)c1cnc2ccc(Br)cc2c1Nc1cccc(S(N)(=O)=O)c1`, for which the growth was 106% (inactive).
Turning to `O=C1C=CN2C(=O)CC=CC2[C@@H]1O` (stereo not given in full), the growth is 110% (inactive).
To `COc1cc(C(=O)NNC(=O)c2ccccc2O)cc(OC)c1OC` belongs 103% (inactive); to `NCCNc1ccc2cc(-c3nc4ccccc4[nH]3)c(=O)oc2c1`, 94.9% (inactive); to `Cc1ccc2nc(-c3ccc(-n4on4-c4ccc(/C=C/c5ccc(-n6on6-c6ccc(-c7nc8ccc(C)cc8s7)cc6)cc5S(=O)(=O)O)c(S(=O)(=O)O)c4)cc3)sc2c1`, 114% (inactive).
As to `C(CCCSC1=NCCN1)CCSC1=NCCN1`, the growth is 92% (inactive).
As for `C#CCOc1ccc2ncnc(NCc3cccc(NC(=O)CCl)c3)c2c1`, the figure is 4.87% [8.25 µM] (active).
Regarding `Cc1nc2cnc(N)c(C#Cc3cncc(C(=O)Nc4ccc(CN5CCN(C)CC5)c(C(F)(F)F)c4)c3)c2nc1C`, the growth is 55.8% (inactive).
On to `COc1ccc(-c2ccnc3c(C#N)c(Nc4ccccc4)nn23)cc1OC`, for which the growth is 79.4% (inactive).
Take `CCOC(=O)C(=O)Cc1cccnn1`: the growth was 102% (inactive).
To `CN(C)CCOc1ccc(-c2nc3ccc(-c4nc5ccc(N6CCN(C)CC6)cc5[nH]4)cc3[nH]2)cc1` belongs 40.2% (inactive); to `CCCCCCCCCCCCCC[n+]1ccc2c(C)c3c(c(C)c2c1)c1cc(O)ccc1n3CC`, -63.6% (active); to `CN(C)CCCOc1c2ccc(Cl)cc2nc2c1oc1ccccc12`, -39.8% (active).
As for `O=C(Nc1ccc(Nc2cc(Nc3ccccc3)ncn2)cc1)Nc1cc(C(F)(F)F)ccc1F`, the growth was 55.3% (inactive).
Turning to `Cc1ccc(-c2cc3nc(C(Cl)Cl)nc(-c4ccco4)n3n2)cc1`, the growth is -41.3% (active).
Turning to `N#Cc1nn(-c2cc(=O)[nH]c3ccc(Br)cc23)c(N)c1C#N`, the growth is 106% (inactive).
For `Nc1ncc(-c2ccc3ncnc(N4CCc5cc(F)c(F)cc54)c3c2)cn1`, the growth was 4.19% (active).
Regarding `O=C1CCC(C(=O)N/N=C/c2ccc([N+](=O)[O-])cc2)N1` (stereo not given), the growth is 110% (inactive).
Regarding `COC1C[C@H](O[C@@H]2C[C@H](O[C@@H]3C[C@H](O[C@@H]4C(=O)c5c(cc6cc(O[C@H]7C[C@@H](O[C@H]8C[C@@H](O)[C@H](O)C(C)O8)[C@H](O)C(C)O7)c(C)c(O)c6c5O)C[C@H]4C(OC)C(=O)[C@@H](O)[C@@H](C)O)OC(C)[C@H]3O)OC(C)[C@@H]2O)OC(C)[C@@H]1O` (stereo not given in full), the growth was -55% (active).
